Experimental data taken from PubChem BioAssay (EPA / NIEHS).
Where “and” joins values, the source holds several entries; their conditions need not be identical. Equal values may be shown once. Where a structure was tested more than once in an assay, its records may differ in their call. Calls of active or inactive are those of the source. How the source made its calls: active means hit-call score of the fitted dose curve at least 0.9, where 1 is the maximum; inactive means score below 0.9.

Columns and labels:
[1] = read-out: Human Leukocyte Antigen - DR isotype (HLADR), HLA-DRA (gene 3122); assay: BSK_BE3C_HLADR: BioMAP Diversity Plus: BE3C Assay for Human Leukocyte Antigen - DR isotype (HLADR) Biomarker Activity (AID 2283032); settings: primary human bronchial epithelial cells; actives raise or lower the signal
Method in brief: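 Cell-surface HLA-DR ELISA readout at 24 h after dosing in the BE3C primary human lung bronchial epithelial system; gain or loss of signal against DMSO, with parallel sulforhodamine B staining of total protein for overt cytotoxicity.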

[2] = read-out: Vascular cell adhesion molecule 1 (VCAM1), VCAM1 (gene 7412); assay: BSK_4H_VCAM1: BioMAP Diversity Plus: 4H Assay for Vascular cell adhesion molecule 1 (VCAM1) Biomarker Activity (AID 2283033); settings: primary human endothelial cells (HUVEC); actives raise or lower the signal;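 on outcome: cell-surface VCAM-1 protein measured by ELISA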
Method in brief: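 VCAM-1 ELISA read 24 h after chemical dosing of HUVEC in the BioMAP 4H system, with gain or loss of signal fitted relative to DMSO. Parallel SRB staining (560 nm) checked overt cytotoxicity.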

[3] = read-out: Interferon-gamma inducible Protein 10 (IP10), CXCL10 (gene 3627); assay: BSK_BE3C_IP10: BioMAP Diversity Plus: BE3C Assay for Interferon-gamma inducible Protein 10 (IP10) Biomarker Activity (AID 2283034); settings: primary human bronchial epithelial cells; actives raise or lower the signal
Method in brief: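 IP-10 quantified by ELISA in human primary bronchial epithelial cell cultures at 24 hours post-dosing. Gain or loss of signal fitted relative to DMSO; parallel SRB staining assessed overt cytotoxicity.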

[4] = read-out: Monokine induced gamma interferon (MIG), CXCL9 (gene 4283); assay: BSK_BE3C_MIG: BioMAP Diversity Plus: BE3C Assay for Monokine induced gamma interferon (MIG) Biomarker Activity (AID 2283035); settings: primary human bronchial epithelial cells; actives raise or lower the signal;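 further: MIG protein measured by ELISA in BE3C cultures after 24 h of dosing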
Method in brief: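 hu bronchial epithelial 1° cells, 24 h cpd; MIG by ELISA; bidirectional fit, DMSO = baseline.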

[5] = read-out: Transforming growth factor beta 1 (TGFb1), TGFB1 (gene 7040); assay: BSK_BE3C_TGFb1: BioMAP Diversity Plus: BE3C Assay for Transforming growth factor beta 1 (TGFb1) Biomarker Activity (AID 2283036;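 further: TGF-b1 protein level measured by ELISA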); settings: primary human bronchial epithelial cells; actives raise or lower the signal
Method in brief: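 ELISA readout of TGF-b1 from human lung bronchial epithelial primary cells, taken 24 h post-treatment. Gain or loss of signal fitted relative to DMSO baseline, with parallel SRB staining for overt cytotoxicity.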

[6] = read-out: Plasminogen activator inhibitor-1 (PAI1), SERPINE1 (gene 5054); assay: BSK_BE3C_PAI1: BioMAP Diversity Plus: BE3C Assay for Plasminogen activator inhibitor-1 (PAI1) Biomarker Activity (AID 2283037); settings: primary human bronchial epithelial cells; actives raise or lower the signal
Method in brief: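 PAI-1 was measured by ELISA in human primary bronchial epithelial cultures 24 h after chemical dosing, with cytotoxicity checked by SRB total-protein staining in parallel cultures. Activity was fitted in both directions relative to DMSO.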

[7] = read-out: urokinase plasminogen activator (uPA), PLAU (gene 5328); assay: BSK_BE3C_uPA: BioMAP Diversity Plus: BE3C Assay for urokinase plasminogen activator (uPA) Biomarker Activity (AID 2283038); settings: primary human bronchial epithelial cells; actives raise or lower the signal;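 on outcome: uPA protein level quantified by ELISA in cell cultures; uPA read one day after compound addition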
Method in brief: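 Bronchial epithelial cells (human, primary); chemical 24 h; uPA by ELISA; bidirectional fit vs DMSO. SRB (0.1%, after 10% TCA fixation, 560 nm) in parallel cultures for cytotoxicity.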

[8] = read-out: Urokinase-type plasminogen activator receptor (uPAR), PLAUR (gene 5329); assay: BSK_BE3C_uPAR: BioMAP Diversity Plus: BE3C Assay for Urokinase-type plasminogen activator receptor (uPAR) Biomarker Activity (AID 2283039); settings: primary human bronchial epithelial cells; actives raise or lower the signal;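 further: cells exposed to compound for one day before measurement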
Method in brief: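 uPAR levels were measured by ELISA after 24 h compound treatment of primary human bronchial epithelial cells, fitted in both directions relative to DMSO. Parallel SRB staining served as the cytotoxicity read-out.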

[9] = read-out: Interleukin-6 (IL6), IL6 (gene 3569); assay: BSK_CASM3C_IL6: BioMAP Diversity Plus: CASM3C Assay for Interleukin-6 (IL6) Biomarker Activity for (AID 2283040); settings: primary human coronary artery smooth muscle cells; actives raise or lower the signal

SMILES	outcome [1]	outcome [2]	outcome [3]	outcome [4]	outcome [5]	outcome [6]	outcome [7]	outcome [8]	outcome [9]	AC50 [3]	AC50 [6]	AC50 [1]	AC50 [9]	AC50 [2]	AC50 [7]
O=C(O)c1ccccc1	inactive	inactive	inactive	inactive	inactive	inactive	inactive	inactive	inactive	–	–	–	–	–	–
CCCCOC(=O)[C@@H](C)Oc1ccc(Oc2ccc(C(F)(F)F)cn2)cc1	inactive	inactive	inactive	inactive	inactive	inactive	inactive	inactive	inactive	–	–	–	–	–	–
CCCN(CCC)C(=O)SCC	inactive	inactive	inactive	inactive	inactive	inactive	inactive	inactive	inactive	–	–	–	–	–	–
N[C@@H](Cc1cc(I)c(Oc2ccc(O)c(I)c2)c(I)c1)C(=O)O	inactive	inactive	–	inactive	inactive	–	inactive	inactive	inactive	21.3 µM (active)	18.8 µM (active)	–	–	–	–
CCN(CC)C(=O)c1cccc(C)c1	inactive	inactive	inactive	inactive	inactive	inactive	inactive	inactive	inactive	–	–	–	–	–	–
CCOC(=O)[C@H](C)Oc1ccc(Oc2nc3ccc(Cl)cc3o2)cc1	inactive	inactive	inactive	inactive	inactive	–	inactive	inactive	inactive	–	3.97 µM (active)	–	–	–	–
S=C([S-])NCCNC(=S)[S-].[Mn+2]	–	inactive	inactive	inactive	inactive	inactive	inactive	inactive	–	–	–	30.5 µM (active)	12.2 µM (active)	–	–
S=C(S)NCCNC(=S)S.[Mn+2].[S-]C([S-])=NCCN=C([S-])[S-].[Zn+2]	inactive	inactive	inactive	inactive	inactive	inactive	inactive	inactive	inactive	15.2 µM (active)	–	8.2 µM (active) and 10 µM (active)	–	10 µM (active)	209 nM (active) and 1.08 µM (active) and 2.73 µM (active)
CCSC(=O)N(CC(C)C)CC(C)C	inactive	inactive	inactive	inactive	inactive	inactive	inactive	inactive	inactive	–	–	–	–	–	–
CCC(O)=C1C(=O)CC(C(=O)O)CC1=O (stereo not drawn)	inactive	inactive	inactive	inactive	inactive	inactive	inactive	inactive	inactive	–	–	–	–	–	–
CCOC(=O)c1ccc(O)cc1	inactive	inactive	inactive	inactive	inactive	inactive	inactive	inactive	inactive	–	–	–	–	–	–
CCC(C)OC(=O)N1CCCCC1CCO (stereo not drawn)	inactive	inactive	inactive	inactive	inactive	inactive	inactive	inactive	inactive	–	–	–	–	–	–
CC(=O)S[C@@H]1CC2=CC(=O)CC[C@]2(C)[C@H]2CC[C@@]3(C)[C@@H](CC[C@@]34CCC(=O)O4)[C@H]12	inactive	–	–	inactive	inactive	inactive	inactive	inactive	inactive	30.9 µM (active)	–	–	–	34.3 µM (active)	–
O=C(c1ccc(O)cc1O)c1ccc(O)cc1O	inactive	inactive	–	inactive	inactive	–	inactive	inactive	inactive	30.5 µM (active)	34.6 µM (active)	–	–	–	–
COC(=O)c1cccc(C)c1S(=O)(=O)NC(=O)Nc1nc(OCC(F)(F)F)nc(N(C)C)n1	inactive	inactive	inactive	inactive	inactive	inactive	inactive	inactive	inactive	–	–	–	–	–	–
C#CCOC(=O)[C@@H](C)Oc1ccc(Oc2ncc(Cl)cc2F)cc1	inactive	inactive	inactive	inactive	inactive	inactive	inactive	inactive	inactive	–	–	–	–	–	–
